Inconclusive results are not listed. A number with no mark means an inactive call. Active and inactive are the calls of the source. The call rests on the fitted dose curve; in most records, active means well fitted cell-killing curve with a large enough effect in the repeat runs; inconclusive means weak or mixed curves, or effect the other way; inactive means flat fitted curve, though single readings scatter.
On the % scale 0 is the no-effect control and ±100 the full control effect; potency means the concentration at half of the fitted maximal effect.

A short description of the assay: qHTS assay to identify small molecule antagonists of the retinoid acid receptor (RAR) signaling pathway - cell viability counter screen (AID 1159551). Further: nearly all actives have a fitted effect of over 35% in size. The following applies: C3RL4 cells viability, ATP luminescence (CellTiter-Glo), 6 h; series mostly up to 92.4 µM; activity change, negative = cytotoxicity: at the top concentration. From the text: U.S. Tox21 Program National Center for Advancing Translational Sciences [NCATS] NIH Chemical Genomics Center [NCGC] U.S. Environmental Protection Agency [EPA] National Institutes of Environmental Health Sciences [NIEHS] National Toxicology Program [NTP] U.S. Food and Drug Administration [FDA] Tox21 Assay Overview: All-trans Retinoic acid (atRA) is the potent natural metabolite of retinol and plays an important role in normal embryonic development and maintenance of cellular phenotype in adult animals. atRA is the activating ligand for the retinoic acid receptors (RARs) which form heterodimers with retinoid X receptors (RXRs) on the retinoic acid response element (RARE). Through activation of the RAR/RXRs nuclear receptors, atRA regulates the transcription of a large number of protein-coding genes and regulatory RNAs. Intracellular levels of atRA are controlled by the retinol signaling pathway (RSP) that regulates the biosynthesis and catabolism of atRA to maintain physiological levels. Chemicals that interfere with the RSP can cause abnormal intracellular levels of atRA and therefore are potential developmental toxicants. To assess compounds for the potential adverse effect on embryonic development through interfering with retinol signaling, a cell-based RARE luciferase reporter gene assay was used. C3RL4 cell line (OARSA/CFSAN/FDA, Laurel, MD) was used to screen Tox21 10K compound library for identifying inhibitors of the RSP. Also cytotoxicity was assessed by determining the viability of cells based on the quantitation of ATP.
Tox21 Assay Protocol Summary: C3RL4 cells were seeded at 1,000/well in 4 uL of assay medium into white solid 1,536-well tissue culture plates (Greiner Bio-One North America Inc. Monroe, NC) using a Multidrop Combi (Thermo Scientific, Waltham, MA) dispenser. After incubation at 37 C and 5% CO2 for an overnight, 23 nL of compounds dissolved in DMSO, positive control or DMSO only were transferred by a Pintool station (Kalypsys, San Diego, CA). One ul of 1 uM (final concentration) of Retinol was added right after the compound addition by using a Flying Reagent Dispenser (FRD) (Aurora Discovery, San Diego, CA). After 6 hr incubation at 37 C and 5% CO2, 5 uL of CellTiter-Glo reagent (Promega Corporation, Madison, WI) was added to each assay plate using an FRD. Luminescence was quantified on a ViewLux plate reader (PerkinElmer, Waltham, MA) after 30 min incubation at room temperature.
Turning to `CC1=CC[C@@]23C[C@@H]1C(C)(C)[C@@H]2CC[C@H]3C`, the “activity change, negative = cytotoxicity” value was 0.934%. As for `O=C(O)CCC(=O)c1ccc(-c2ccccc2)cc1`, the “activity change, negative = cytotoxicity” value is -1.34% [at 42.5 µM]. For `O=C(/C=C/c1ccc([N+](=O)[O-])cc1)c1ccccc1`, the “activity change, negative = cytotoxicity” value is 4.78%. Consider `CCCCCCCCCCCCCCCCCC(=O)OCC(CC)CCCC` (stereo not given), for which the “activity change, negative = cytotoxicity” value was 2.65%. With `CCN(CC)CCOc1ccccc1C(=O)CCc1ccccc1`, the “activity change, negative = cytotoxicity” value was -1.3% [at 42.5 µM].

On to `CCCc1nc2c(C)cc(-c3nc4ccccc4n3C)cc2n1Cc1ccc(-c2ccccc2C(=O)O)cc1`, for which the “activity change, negative = cytotoxicity” value is 1.62% [at 42.5 µM]. For `CCCCC(CC)COS(=O)(=O)O` (stereo not given), the “activity change, negative = cytotoxicity” value was 0.669%. Consider `O=C(O)c1cccc(Oc2ccccc2)c1`, for which the “activity change, negative = cytotoxicity” value was -0.118%. Regarding `CCN(Cc1cccc(S(=O)(=O)O)c1)c1ccc(C(=C2C=CC(=[N+](CC)Cc3cccc(S(=O)(=O)O)c3)C=C2)c2ccccc2S(=O)(=O)[O-])cc1`, the Potency is 15.4 µM (active). For `CC(=O)C(=O)CC(C)C`, the “activity change, negative = cytotoxicity” value was 3.83%.

As to `O=C(O)CNC(=O)c1ccccc1I`, the “activity change, negative = cytotoxicity” value was 2.1% [at 42.5 µM]. Still for that read-out and setting: the value for `COc1ccc(-c2cc(=S)ss2)cc1` was -1.11% [at 42.5 µM]; that for `CCCCCCCC(=O)Oc1c(Br)cc(C#N)cc1Br` was -1.14%.

For the compound `CC(C)(O)c1coc(S(=O)(=O)NC(=O)Nc2c3c(cc4c2CCC4)CCC3)c1`, the “activity change, negative = cytotoxicity” value was -1.14%. As for `CCOC(=O)C(C)O` (stereo not given), the “activity change, negative = cytotoxicity” value is -1.33%.

Turning to `CCC(C)(C)C(=O)O`, the “activity change, negative = cytotoxicity” value was 2.54%.

With `O=CNNC=O`, the “activity change, negative = cytotoxicity” value is 4.78%. Turning to `O=C(C(=O)c1ccco1)c1ccco1`, the “activity change, negative = cytotoxicity” value was 5.91%. In the case of `O=C(O)CCCc1c[nH]c2ccccc12`, the “activity change, negative = cytotoxicity” value was 0.827%. `CCN(CC)CC(=O)Nc1c(C)cccc1C(=O)OC`: the “activity change, negative = cytotoxicity” value is 0.629% [at 42.5 µM]. The same measure, in the same setting: the value for `CCO[Si](C)(CCCOCC1CO1)OCC` (stereo not given) was -0.362%; that for `O=C(O)c1cc(Cl)cc(Cl)c1O` was 0.494%. Turning to `CN=C(N)NC(=O)Nc1c(C)cccc1C`, the “activity change, negative = cytotoxicity” value was -0.627% [at 42.5 µM]. As for `O=C1OC[C@H](Cc2cccc(O)c2)[C@H]1Cc1cccc(O)c1`, the “activity change, negative = cytotoxicity” value is 2.42% [at 42.5 µM]. `Cc1ccc(Cl)cc1N`: the “activity change, negative = cytotoxicity” value is 0.153%.

As to `O=C(Nc1ccc(C(=O)O)c(O)c1)c1ccccc1`, the “activity change, negative = cytotoxicity” value is -1.03% [at 42.5 µM].

`CC(CO)(CO)C(=O)O`: the “activity change, negative = cytotoxicity” value is -0.202%. Consider `CC(CN(CCN(CC(C)OCCO)CC(C)OCCO)CC(C)OCCO)OCCO` (stereo not given), for which the “activity change, negative = cytotoxicity” value was 0.553%. Consider `CCCOC(=O)c1c(Cl)c(Cl)c(Cl)c(Cl)c1C(=O)OCCC`, for which the “activity change, negative = cytotoxicity” value is -1.13%. On the same count and under the same terms, the value for `CCN(CC)c1cccc(O)c1` was 4.72%; that for `CC(C)C1CCC(C(=O)N[C@H](Cc2ccccc2)C(=O)O)CC1` (stereo not given in full) was -1.05% [at 42.5 µM]; that for `CC(=O)N[C@@H](Cc1ccc(O)cc1)C(=O)O` was -1.33% [at 42.5 µM]. In the case of `CCCCCC`, the “activity change, negative = cytotoxicity” value was 4%. On the same count and under the same terms, the result for `CC12CC3CC(C)(C1)CC(N)(C3)C2` reads -1.81% [at 42.5 µM]; that for `C=C(C)C(=O)OCCC(F)(F)C(F)(F)C(F)(F)C(F)(F)C(F)(F)C(F)(F)F`, 1.4%. Same read-out and setting: the value for `CCC1CCC(CCC(=O)O)C1` (stereo not given) was -1.83%. Turning to `Cc1ccc(N(CCO)CCO)cc1`, the “activity change, negative = cytotoxicity” value is 3.55%. Regarding `CNS(=O)(=O)c1cc(C(=O)N2CCC(CCN3C4CCC3CC(n3c(C)nc5ccccc53)C4)(c3cccc(F)c3)CC2)c(Cl)cc1F` (stereo not given), the “activity change, negative = cytotoxicity” value was 2.46%. Still for that read-out and setting: the result for `CC(=O)Oc1cccc(O)c1` reads 1.11% [at 42.5 µM]; that for `Cc1ccc2c(c1)CCCN2`, -0.263%.

Values taken from PubChem BioAssay (Tox21).
